TDP1 inh – qHTS Assay for Inhibitors of Tyrosyl-DNA Phosphodiesterase (TDP1); Tyrosyl-DNA phosphodiesterase 1 (Homo sapiens), Q9NUW8; recombinant TDP1, AlphaScreen DNA substrate cleavage; Potency, µM (doses to about 130 µM), for inactives: top-dose activity change, negative = inhibition, hits mostly inhibitors; actives 0.28% (n = 350,000); AID 485290, 2010; further: potency means the concentration at half of the fitted maximal effect; nearly all actives have a fitted effect of over 40% in size
Target sequence (Q9NUW8 whole entry, looked up): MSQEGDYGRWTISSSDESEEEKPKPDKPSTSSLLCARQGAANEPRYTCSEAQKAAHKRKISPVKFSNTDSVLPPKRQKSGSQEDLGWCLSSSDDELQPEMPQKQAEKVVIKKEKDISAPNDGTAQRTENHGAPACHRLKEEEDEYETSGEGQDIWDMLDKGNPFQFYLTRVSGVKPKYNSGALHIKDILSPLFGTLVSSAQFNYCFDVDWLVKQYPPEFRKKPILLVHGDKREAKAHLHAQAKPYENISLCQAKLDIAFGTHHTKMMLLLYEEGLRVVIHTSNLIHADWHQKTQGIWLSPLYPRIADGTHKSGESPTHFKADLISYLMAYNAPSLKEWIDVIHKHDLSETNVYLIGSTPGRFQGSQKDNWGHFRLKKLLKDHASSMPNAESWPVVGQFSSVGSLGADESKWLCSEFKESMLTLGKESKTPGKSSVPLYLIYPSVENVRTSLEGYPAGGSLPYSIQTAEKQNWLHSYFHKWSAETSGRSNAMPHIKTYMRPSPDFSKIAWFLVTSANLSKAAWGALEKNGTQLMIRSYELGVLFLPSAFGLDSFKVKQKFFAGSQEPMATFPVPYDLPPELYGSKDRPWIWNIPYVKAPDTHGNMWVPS
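Here, a 5' biotin and 3' phosphotyrosine-FITC DNA oligonucleotide reports Tdp1 activity: intact substrate bridges AlphaScreen beads, while cleavage leaves a 3' phosphate and drops signal. All incubations at room temperature.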
ELG1 DNA repair – qHTS screen for small molecules that inhibit ELG1-dependent DNA repair in human embryonic kidney (HEK293T) cells expressing luciferase-tagged ELG1; HEK293T ELG1-luciferase reporter, luminescence, 16 h; DNA damage induced by 5-fluorouridine; Potency, µM (series often up to 46.1 µM), for inactives: at the top dose activity change, negative = inhibition, usual class: inhibitors; actives 2.3% (n = 330,000); further: potency means the concentration at half of the fitted maximal effect; nearly all actives have a fitted effect of over 55% in size
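Quantitative HTS, concentration-response format. 2,000 cells/well co-treated with 5-fluorouridine and compound, 16 hr in 5% CO2 at 37 °C; ONE-Glo luminescence read after 30 min.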
TDP1 cell noCPT – qHTS for Inhibitors of human tyrosyl-DNA phosphodiesterase 1 (TDP1): qHTS in cells in absence of CPT; Potency, µM (titrated, usually from 46.2 µM), for the others: at the top dose activity change, negative = growth inhibition, actives largely listed as inhibitors; AID 686978, 2013; DT40 Tdp1-/- hTDP1 cells, no CPT, ATP luminescence, 48 h; actives 15% (n = 420,000); further: potency means the concentration at half of the fitted maximal effect; nearly all actives have a fitted effect of over 55% in size
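Growth of hTDP1-complemented DT40 Tdp1-knockout cells is measured by ATP luminescence after at least 48 hr compound exposure at 37 °C, with DMSO substituting for the 20 nM CPT used in the parallel screen.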
IL-1B inflam inh – qHTS for Inhibitors of Inflammasome Signaling: IL-1-beta AlphaLISA Primary Screen | actives 4.7% (n = 360,000) | activity change, % at 57.5 µM | THP-1 LPS/ATP IL-1B secretion, AlphaLISA, 16 h; active compounds read low; in the data active means activity change below about -50%; inconclusive means mostly about -30% to -49%
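THP-1 cells pretreated 1 hr with compounds (up to 57.5 uM final), then stimulated with LPS (250 ng/mL final) plus ATP (1.25 mM final); secreted IL-1B measured by AlphaLISA after 16 hr, decreased signal indicating inhibition.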
Giardia killer – Small Molecules that selectively kill Giardia lamblia: qHTS. actives 0.15% (n = 340,000). Giardia lamblia trophozoite viability. activity change, % at 7.66 µM, hits read low; in the data active means activity change below about -80%; inconclusive means between about -30% and that limit;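 further: parasites exposed to compound for two days anaerobically before the ATP read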
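Trophozoite viability was measured as ATP-dependent luminescence, read 15-30 min after reagent addition. Before that, parasites at 100 cells/well were exposed to compounds for 48 h, anaerobically, at 37 deg C.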
TDP1 cell CPT – qHTS for Inhibitors of human tyrosyl-DNA phosphodiesterase 1 (TDP1): qHTS in cells in presence of CPT; actives 12% (n = 420,000); Potency, µM (series often up to 46.2 µM), without a hit: at the top dose activity change, negative = growth inhibition, hits mostly inhibitors; chicken DT40 Tdp1-/-;hTDP1 cells + 20 nM CPT, ATP luminescence, 48 h; further: potency means the concentration at half of the fitted maximal effect; nearly all actives have a fitted effect of over 55% in size
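Cell growth measured by CellTiter-Glo luminescence after a minimum 48 h, 37 C compound exposure with 20 nM CPT in Tdp1-knockout DT40 cells stably expressing hTDP1, seeded 400/well; qHTS titration format.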
Numbers without * were called inactive; ? = inconclusive; . = no result given. A selection: hits, their analogues and other compounds. The true share with any hit is near 19%. Unless noted, the call rests on the fitted dose curve; in most records, active means well fitted curve in the direction sought with a large enough effect; inconclusive means small, poorly fitted or top-dose-only effect, or another doubt; inactive means no such curve, though single readings can be large; an effect the other way counts as inactive or inconclusive. On the % scale 0 is the no-effect control and ±100 the full control effect.

SMILES | TDP1 inh | ELG1 DNA repair | TDP1 cell noCPT | IL-1B inflam inh | Giardia killer | TDP1 cell CPT
CCC1(C)Cc2c(sc3c2c(=O)n(C)c2nnc(SCc4ccccc4)n32)CO1 (stereo not given) | 0% | 0% | ? | -2 | 29 | 18µM*
CCOc1ccc(C(=O)c2cn(CC(=O)Nc3ccc4c(c3)OCCO4)c3ccc(OC)cc3c2=O)cc1 | -4% | . | ? | . | . | ?
COc1cc(-c2cnc3c(NC=O)cc(-c4cccc(NC(C)=O)c4)cn23)cc(OC)c1OC | . | . | 0.52µM* | 157 | . | 0.52µM*
Cc1ccc(OCCOc2cccc(Br)c2)c([N+](=O)[O-])n1 | 1% | ? | -22% | -71* | -1 | 0%
COC(=O)c1ccc2c(c1)C(C)(C)C(/C=C/c1ccccc1O)=[N+]2C | 12% | 6.5µM* | 3.2µM* | -100* | 10 | 3.2µM*
CCN(CC)S(=O)(=O)c1ccc(NC2c3ncccc3C(=O)N2Cc2ccccc2)cc1 (stereo not given) | 4% | ? | -24% | -25 | -10 | -13%
NC(=O)c1ccc(N=Nc2c(O)c3ccccc3[nH]c2=O)cc1 | 3% | 7% | . | . | . | .
COc1ccc(-c2cc(C(=O)N3CCC3)c3ccccc3n2)cc1OC | 5% | ? | -5% | -2 | 13 | -7%
CCOC(=O)C1CCN(C(=O)CCc2c(C)nc3c(-c4ccc(F)cc4)c(C)nn3c2C)CC1 | -2% | ? | ? | 9 | 2 | 8.2µM*
CC1CC(C)CN(c2ncnc3c2cnn3C)C1 (stereo not given) | -1% | -11% | ? | 58 | -19 | -15%
CON=C1C=C(C)C(=O)C(C)=C1C | . | . | 10% | 0 | 18 | 13%
O=C(/C=C/c1ccc2c(c1)OCO2)NCCSCc1ccc(Cl)cc1Cl | 0% | 1% | ? | -74* | -12 | ?
Cc1cccc(Nc2nc(N)nc(CCl)n2)c1 | 1% | ? | 21µM* | -106* | 8 | 13µM*
Cc1ccc(NNC(=O)c2ccno2)cc1Cl | 0% | -5% | 10µM* | 49 | 13 | ?
COc1ccc(CCNC(=O)CSc2ccc3ccccc3c2)cc1OC | 5% | -7% | ? | 2 | -9 | ?
O=C(Cn1cnc2c(nnn2-c2ccc(F)cc2)c1=O)NCc1ccco1 | -1% | 12% | -3% | 18 | 12 | ?
Cc1ccc(Sc2cc(C(F)(F)F)nc(N(C)C)n2)cc1 | -7% | 29% | ? | -21 | 4 | ?
Oc1ccc(C[C@H]2CNCCN2CCc2cc(C(F)(F)F)cc(C(F)(F)F)c2)cc1 | . | 11% | ? | ? | ? | 10µM*
O=C(Nc1ccc2c(c1)CCCN2C(=O)c1cccs1)c1c(F)cccc1F | 2% | ? | ? | -27 | 1 | ?
COc1ccc(C2=NN(S(=O)(=O)c3ccccc3)C(c3ccccc3)C2)cc1 (stereo not given) | 2% | -24% | ? | -5 | -1 | ?
CCOC(=O)C1=C(C)NC2=C(C1c1ccc([N+](=O)[O-])cc1)S(=O)(=O)c1ccccc12 (stereo not given) | -7% | 10µM* | ? | -24 | 5 | ?
COc1ccc2c(c1)O[C@@H](c1cccc(C(F)(F)F)c1)[C@H](OC(=O)Nc1ccc(OC(F)F)cc1)C2=O | 14% | ? | 21µM* | -21 | 2 | ?
Nc1cc(Cl)ccc1N1CCCCCC1 | -2% | -18% | ? | -4 | 4 | 0%
COc1ccccc1NC(=O)Nc1cc(F)ccc1F | -2% | -3% | 13% | -26 | 3 | -1%
CCC1(C)COC2(OC1)C(=O)Nc1ccccc12 (stereo not given) | 8% | -6% | -19% | -51* | 13 | -3%

Screening results: PubChem BioAssay, National Center for Advancing Translational Sciences (NCATS)
